# Source: PubChem (National Center for Advancing Translational Sciences (NCATS))
# LmPK inh – LmPK (Leishmania mexicana) enzyme inhibition; purified LmPK, Kinase-Glo ATP luminescence, 1 h; Potency, µM (series often up to 57.5 µM), for the others: at the highest dose activity change, negative = inhibition, hits mostly inhibitors; hit rate 0.37% among 290,000; further: potency means the concentration at half of the fitted maximal effect; on the % scale 0 is the no-effect control and ±100 the full control effect
# Target sequence (Q27686 whole entry, looked up): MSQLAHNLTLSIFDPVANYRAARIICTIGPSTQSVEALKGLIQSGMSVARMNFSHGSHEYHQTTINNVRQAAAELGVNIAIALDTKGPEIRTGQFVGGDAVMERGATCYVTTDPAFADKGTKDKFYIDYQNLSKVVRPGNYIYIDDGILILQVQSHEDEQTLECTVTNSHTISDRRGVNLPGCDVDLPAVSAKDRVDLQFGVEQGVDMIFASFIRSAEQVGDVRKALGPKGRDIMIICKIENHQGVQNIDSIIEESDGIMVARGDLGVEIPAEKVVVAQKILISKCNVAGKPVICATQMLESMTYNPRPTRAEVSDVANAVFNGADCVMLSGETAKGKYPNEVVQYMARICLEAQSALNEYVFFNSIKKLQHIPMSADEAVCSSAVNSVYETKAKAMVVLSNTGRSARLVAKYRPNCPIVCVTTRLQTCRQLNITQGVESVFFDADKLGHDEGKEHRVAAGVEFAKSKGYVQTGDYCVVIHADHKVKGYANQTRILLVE
#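 0.1 nM LmPK, 0.5 mM PEP, 0.1 mM ADP; 50 mM imidazole pH 7.2, 7 mM MgCl2, 50 mM KCl; 1 h RT. Kinase-Glo luminescence readout, normalized to no-enzyme (full inhibition) and uninhibited wells.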
# FBPA Giardia inh – Giardia lamblia aldolase inhibition; purified Giardia FBPA; Potency, µM (series often up to 59.6 µM), without a hit: at the highest dose activity, negative = inhibition, usual class: inhibitors; hit rate 0.71% among 290,000; further: potency means the concentration at half of the fitted maximal effect; on the % scale 0 is the no-effect control and ±100 the full control effect; nearly all actives have a fitted effect of over 55% in size
#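 40 nM FBPA preincubated 10 min at RT with compound (up to 57.5 uM final), then substrate plus GAPDH/TPI/NAD/arsenate coupling and diaphorase/resazurin added. Fluorescence read after 20 min at RT, 525/598 nm.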
# Shiga inhibitor – Shiga toxin inhibition. hit rate 9.2% among 290,000. Vero cells, Shiga toxin protein synthesis inhibition reporter. AID 2315. inhibition, % at 38.7 µM; in the data active means inhibition mostly above about 28%, no sharp cut-off; inactive means mostly below about 43%; further: 0% is about no effect
# Sm TGR block – S. mansoni TGR enzyme inhibition; Q962Y6; purified TGR, DTNB reduction, TNB absorbance 405 nm; Potency, µM (top dose mostly 114 µM), for the others: at the highest dose activity change, negative = inhibition, hits mostly inhibitors; hit rate 3% among 360,000; AID 485364; further: potency means the concentration at half of the fitted maximal effect; on the % scale 0 is the no-effect control and ±100 the full control effect; nearly all actives have a fitted effect of over 60% in size
#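 TGR 20 nM + NADPH 100 uM (dispensed conc.), cpd preinc 15 min RT; start with NADPH (500 uM addition) then DTNB (15 mM addition). Kinetic TNB absorbance, 405 nm filter. Four-parameter Hill fit across titration.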
# CHX counter – counter-screen for Shiga toxin inhibitors: cycloheximide protein synthesis inhibition | cell reporter, cycloheximide protein synthesis inhibition counterscreen | max response, % | hit rate 12% among 300,000; in the data active means max response mostly above about 13%, no sharp cut-off; inactive means mostly below about 14%; further: read at 38.3 µM for the half of the compounds with a filed dose; 0% is about no effect
# Tb PYK inh – inhibitors of Trypanosoma brucei pyruvate kinase; Q57TT1; TbPYK enzyme, Kinase-Glo Plus ATP luminescence, 45 min; Potency, µM (highest dose often 76.8 µM), for inactives: top-dose activity, negative = inhibition, actives largely listed as inhibitors; hit rate 0.12% among 410,000; AID 624173; further: potency means the concentration at half of the fitted maximal effect; on the % scale 0 is the no-effect control and ±100 the full control effect; nearly all actives have a fitted effect of over 50% in size
#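 Luminescence from Kinase-Glo Plus, added after a 45-minute room-temperature reaction, served as the end-point read-out. The enzyme and substrate were preincubated with compound before ADP (130 uM final) initiated turnover. Concentration-effect curves came from normalized qHTS data.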
# Active calls of the source: *; ? = inconclusive; / = no result given; + = active, no number; [ ] = dose if it differs, or a comment. This excerpt belongs to a sample that is enriched for hits. Unless noted, the call rests on the fitted dose curve; in most records, active means well fitted curve in the direction sought with a large enough effect; inconclusive means small, poorly fitted or top-dose-only effect, or another doubt; inactive means no such curve, though single readings can be large; an effect the other way counts as inactive or inconclusive.
SMILES,LmPK inh,FBPA Giardia inh,Shiga inhibitor,Sm TGR block,CHX counter,Tb PYK inh
CC1=CC(c2ccccc2)n2nc(NC(=O)CCC(=O)O)nc2N1 (configuration not stated),-5%,-11%,21,13µM*,1,-2%
COc1ccc(/C=N/NC(=O)c2cccc(Br)c2)cc1CSc1ccccn1,4%,3%,29,-3%,15,5%
COc1ccc(CNC(=O)CCCn2nc(C)c([N+](=O)[O-])c2C)cc1OC,5%,-2%,189*,8%,47*,0%
CCn1c(=O)c(C(=O)Nc2ccccc2S(N)(=O)=O)c(O)c2ccccc21,1%,0%,45,-16%,12*,1%
COc1cccc(-c2nnc3n2N=C(c2ccccc2OC)CS3)c1,/,-15%,-7,/,2,/
CN[C@@H](CCCN=C(N)N)C(=O)N[C@@H](CCCCN)C(=O)N1CCC[C@H]1C(=O)N[C@@H](Cc1c[nH]c2ccccc12)C(=O)N[C@H](C(=O)N[C@H](CC(C)C)C(=O)O)C(C)(C)C,/,0%,-5,/,-5,/
CC(N=Cc1cccc(O)c1O)c1ccccc1 (configuration not stated),-6%,?,-21,5.6µM*,-1,?
O=C(CSc1ccc(-c2ccco2)nn1)N1CCCCC1,-6%,13µM*,62*,?,61*,-8%
CN1C(=O)c2ccc(NC(=O)c3cccc(N4C(=O)CCC4=O)c3)cc2C1=O,3%,-2%,24,9%,-1,3%
COC(=O)c1ccc(NC(=O)Cn2ccn3nc(-c4ccc(OC)cc4)cc3c2=O)cc1,/,/,/,6%,/,2%
O=C1CC(c2ccco2)CC(O)=C1C=Nc1cc(Cl)cc(Cl)c1 (configuration not stated),7%,-12%,22,18µM*,3,-11%
CCCN(CCC)C(=O)c1c[nH]c2ccc(S(=O)(=O)N(C)c3ccc(Cl)cc3)cc2c1=O,/,/,/,4%,/,3%[15.4 µM]
CC(C)/C(=N/Nc1ccccc1[N+](=O)[O-])c1ccccc1,-4%,4%,48*,3%[57.1 µM],27*,2%
CCn1ncc(Br)c1C(=O)Nc1ncc(C)s1,-5%,-4%,69*,2%,27,4%
Cc1ccc(S(=O)(=O)c2cnc(SC(C)C(=O)Nc3ccccc3)[nH]c2=O)cc1 (configuration not stated),/,/,/,-2%,/,-7%
NC(=O)c1cc[n+](CC2=C(C(=O)[O-])N3C(=O)[C@@H](NC(=O)Cc4cccs4)[C@@H]3SC2)cc1,/,-10%[21.7 µM],/,/,/,0%[33.2 µM]
COc1ccc(OCc2nnc(SCC(=O)NC3CC4CCC3C4)o2)cc1 (configuration not stated),-1%,2%,44,-3%,28*,-1%
O=C(Nc1ccc(Cl)cc1)Nc1nc(-c2ccccc2)cs1,0%,4%,43,4%,6,6%
O=C(O)CCCCCNC(=O)/C(=C\c1ccco1)NC(=O)c1ccco1,21%,?,/,100µM*,0,10%
CNc1oc(C)nc1S(=O)(=O)c1ccccc1,5%,-20%,-17,1.6µM*,-2,-3%
O=c1oc2ccccc2n1CCCCCn1c(=O)oc2ccccc21,1%,4%,4,3%,19,-2%
O=C(/C=N/O)Nc1ccc2sc3ccccc3c2c1,1%,-29%,71*,12%,54*,0%
CCc1cc(C(=O)NCC2CCCO2)sc1C (configuration not stated),0%,/,43*,7%,31*,-3%
CC(C)[C@@H](CC(=O)N[C@@H]1CCNC[C@H]1C(=O)N[C@H](CC(=O)N[C@@H](CCC(=O)O)CC(=O)O)Cc1c[nH]c2ccccc12)NC(=O)C[C@H](Cc1ccccc1)NC(=O)[C@@H]1CNCC[C@H]1N,/,7%,/,/,/,/
COc1ccc(NS(=O)(=O)c2ccc(NC(=O)c3ccc(Br)cc3)cc2)nn1,-2%,-5%,-8,/,-2,-3%
SMILES,LmPK inh,FBPA Giardia inh,Shiga inhibitor,Sm TGR block,CHX counter,Tb PYK inh
CC(C)Cn1c(C23CC4CC(CC(C4)C2)C3)n[nH]c1=S,25µM*,24%,-1,4%,1,?
O=C(O)CCCN1C(=O)C(=O)/C(=C(/O)c2ccc(Cl)cc2)C1c1ccccc1 (configuration not stated),8%,15%,28,-2%,-3,6%
Cc1ccc2c(c1Br)C(O)(CC(=O)c1ccc(F)cc1)C(=O)N2 (configuration not stated),/,/,/,-3%,/,-1%
Nc1c(C(=O)N/N=C/c2ccccc2)cnn1-c1ccccc1,-6%,0%,96*,8%,45*,2%
O=C(Nc1cccnc1)OCc1ccccc1,0%,-3%,36,0%,19*,1%
CCSc1nc(-c2ccccc2F)nc2c1Cc1c(CO)cnc(C)c1O2,/,/,/,45µM*,/,-4%
O=C(c1ccccc1)C1C(c2ccccc2)C1[N+](=O)[O-] (configuration not stated),7%,1%,20,8%,-2,3%
CCOC(=O)c1c(NC(=O)CSc2cccc[n+]2[O-])sc(C(=O)Nc2ccccc2)c1C,2%,?,72*,-3%,27*,-14%
Nc1ccccc1-c1nnc(-c2ccc(-c3ccccc3)cc2)o1,-12%,4%,43*,5%,47*,-11%
Cc1ccc(CONC(=O)c2cccc(C)c2)cc1,/,/,/,-2%,/,4%
Fc1cccc(CNc2ncnc3ccc(-c4cccnc4)cc23)c1,/,/,/,-3%,/,/
Cc1ccc(NC(=O)/C(C#N)=C/c2ccc(-c3ccc(Cl)c(C(=O)O)c3)o2)cc1C,/,/,/,2%,/,1%
O=C(CC1CCCC1)Nc1ccc(Br)cc1,2%,-7%,76*,0%,32*,3%
Cc1ccc(CSc2nc3cccnc3n2Cc2ccc(C(=O)NC3CCCCC3)cc2)cc1,/,/,/,-4%,/,5%
Cc1cc(NC(=O)c2ccc(N3CCCC3)c([N+](=O)[O-])c2)no1,-2%,1%,23,-11%,20*,-7%
O=c1c(-c2ccc(Br)cc2)[n+]([O-])c2ccccc2n1OCc1ccccn1,2%,0%,23,/,0,?
COc1cc(OC)c(NC(=O)c2ccc3c(c2)N(Cc2ccc(C)cc2)CCS3)cc1Cl,/,/,/,3%,/,0%
CCc1ccc(NCCC(=O)c2ccc(Br)cc2)cc1,3%,1%,-21,13µM*,7,6%
COC(=O)c1c(Oc2ccc(Br)cc2)nnc(-c2ccccc2)c1-c1ccccc1,/,/,/,2%,/,0%
